Experimental data reported in PubChem BioAssay AID588849 (Broad Institute, 2011).
Potency and affinity values are given separately. Activity calls are given as the source filed them. The rule behind the calls is not given here.

molecular target: CAAX prenyl protease 2 (Homo sapiens) (UniProt Q9Y256); test: inhibition of Ras-converting CAAX protease Rce1 – biochemical, yeast membranes, quenched-peptide fluorescence, cherry-pick, dose response (AID 588849); conditions: yeast membrane fractions expressing human Rce1, quenched-peptide fluorescence, 4 h; series mostly up to 10 µM; activity change, negative = inhibition: at the top concentration
Sequence (Q9Y256 whole entry, looked up): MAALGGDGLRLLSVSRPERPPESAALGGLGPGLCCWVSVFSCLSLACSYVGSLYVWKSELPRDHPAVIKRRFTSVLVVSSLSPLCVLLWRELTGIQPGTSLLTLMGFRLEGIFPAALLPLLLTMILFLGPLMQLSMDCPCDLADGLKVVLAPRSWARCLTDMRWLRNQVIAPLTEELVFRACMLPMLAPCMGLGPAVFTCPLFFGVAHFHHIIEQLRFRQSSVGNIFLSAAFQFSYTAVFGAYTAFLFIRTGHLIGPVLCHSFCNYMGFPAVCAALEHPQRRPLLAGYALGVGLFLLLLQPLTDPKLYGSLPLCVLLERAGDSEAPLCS

Activity change, negative = inhibition, inactive:
Cc1cccc(NC(=O)C2(c3ccc([N+](=O)[O-])cc3)CCCC2)c1 8.88%
CC(=O)C(C)Oc1ccc2c3c(c(=O)oc2c1)CCCC3 (stereo not drawn) 0.274%
Cc1c(C)c2ccc(OC(C)C(=O)NCCCN3CCOCC3)c(C)c2oc1=O (stereo not drawn) -23.6%
Cc1cccc2sc(N(CCN(C)C)C(=O)c3ccc4ccccc4c3)nc12 -27%
COc1ccc(/C=N/NC(=O)c2ccc(Cl)cc2)cc1COC(C)=O -20.8%
O=S(=O)(c1ccccc1)c1cnn2c(C(F)(F)F)cc(-c3ccc(F)cc3)nc12 -1.03%
CCN1CCN(c2ccc(NC(=O)c3cccc(OCc4ccccc4)c3)cc2)CC1 -8.32%
FC(F)(F)c1cc(Oc2ccccc2)ncc1-c1nnc(-c2ccccc2Cl)o1 3.97%
Cc1ccc(S(=O)(=O)c2cn(C)c3cc(N4CCOCC4)c(F)cc3c2=O)cc1 -6.82%
CCn1c(COc2cccc(C)c2)nnc1SCC(=O)NC1CCCC1 -5.79%
Cc1ccc(NC(=O)CCc2ccc(S(=O)(=O)NC3CCCCC3)cc2)cc1 4.69%
Cc1cc(OCC(=O)N2CCC(C(=O)O)CC2)c2c(C)cc(=O)oc2c1 -17.5%
C[C@@]12CCC=C[C@H]1[C@H](c1ccc(/C=C/c3ccccc3)cc1F)N(Cc1ccccc1)C2=O -4.81%
COc1ccccc1CC(=O)Nc1ccc2c(C)cc(=O)oc2c1 -14% [at 3.5 µM]
CC(C)c1ccc(/C=C2\SC(=S)N(CCC(=O)NCCCn3ccnc3)C2=O)cc1 -5.37%
Oc1c(N=NC(=S)Nc2ccccc2F)c2ccccc2n1Cc1ccccc1Cl -16%
COc1cc(-c2nc3ccccn3c2/N=C/c2cc(OC)c(OC)c(OC)c2)ccc1O -9.61% [at 3.5 µM]
CC1=CC2=NC(=O)CC(C)(C(=O)N(CC(=O)NC3CCCC3)Cc3ccccc3)N2C=C1 (stereo not drawn) 7.96%
CC1CCN(C(=O)C2CCN(S(=O)(=O)c3ccc(-n4cnnn4)cc3)CC2)CC1 -8.19%
CCCCOc1ccc(-c2cc(C(F)(F)F)c(C#N)c(SCC(=O)O)n2)cc1 10.3%
NS(=O)(=O)c1ccc(NC(=O)/C=C/c2cn(-c3ccccc3)nc2-c2cccc(Cl)c2)cc1 0.326%
CC(C)CNC(=O)Nc1ccc(F)c(Cl)c1 0.189%
O=C1NC(c2ccc(Br)cc2)Nc2ccccc21 (stereo not drawn) 7.42%
CN1CCN(C(=O)c2ccc(-c3cccs3)s2)CC1 3.13%
CSc1ccc(C(=O)C2CCCN(C(=O)c3cccnc3SC)C2)cc1 (stereo not drawn) -5.94%
CCN(CC)CCCNc1cc(C)nc2cc(-c3cccs3)nn12 -17.1%
C/C(=N\NC(=O)c1ccc(Br)cc1)c1cccc(NC(=O)c2cccnc2)c1 -8.93%
Cc1ccccc1OC(C)C(=O)N1CCC(Cc2ccccc2)CC1 (stereo not drawn) -8.23%
Nc1nnnn1/N=C/c1cccc(OCc2ccccc2Cl)c1 19.6% [at 3.5 µM]
Cc1ccc(Nc2nc(-c3ccc(S(=O)(=O)N4CCOCC4)cc3)cs2)cc1Cl 21%
CCOc1cccc(-c2c(C(=O)N/N=C/c3c(F)cccc3Cl)nnn2-c2nonc2N)c1 4.61%
Cc1ccc(-c2cc3cccc[n+]3cc2-c2ccc(C)cc2)cc1 -24.3%
COc1ccc(-c2nc(CC(=O)O)cs2)cc1OC -9.08%
C/C(CC(=O)NCc1ccco1)=N\NC(=O)c1ccc([N+](=O)[O-])cc1Cl -10.1%
COc1ccc(C(=O)/C=C/c2ccc(OC)cc2OC)c(O)c1 -13%
CC(=O)N[C@@H](C)c1nc2ccccc2n1CCCN1CCN(c2nc(-c3ccc(C)cc3)cs2)CC1 5.44%
Cc1cc(C)n2nc(CC(=O)NNC(=O)c3ccc(N(C)C)cc3)nc2n1 -12.3%
CCN(CC)CCN(C(=O)c1ccc2ccccc2c1)c1nc2cc3c(cc2s1)OCO3 -4.2%
